Measured values taken from PMC4336329 (PLoS ONE, 2015).
The campaign covered roughly 310,000 compounds. About 2,200 (0.71%) showed an effect of 50% or more. Effects have a minus sign here. This excerpt belongs to a sample that is enriched for strong results.

target: human ether-à-go-go-related gene (hERG) potassium channel (human, UniProt Q12809); assay: primary screen, population patch clamp on CHO cells stably expressing hERG; higher = less effect of the substance
Sequence (Q12809 whole entry, looked up): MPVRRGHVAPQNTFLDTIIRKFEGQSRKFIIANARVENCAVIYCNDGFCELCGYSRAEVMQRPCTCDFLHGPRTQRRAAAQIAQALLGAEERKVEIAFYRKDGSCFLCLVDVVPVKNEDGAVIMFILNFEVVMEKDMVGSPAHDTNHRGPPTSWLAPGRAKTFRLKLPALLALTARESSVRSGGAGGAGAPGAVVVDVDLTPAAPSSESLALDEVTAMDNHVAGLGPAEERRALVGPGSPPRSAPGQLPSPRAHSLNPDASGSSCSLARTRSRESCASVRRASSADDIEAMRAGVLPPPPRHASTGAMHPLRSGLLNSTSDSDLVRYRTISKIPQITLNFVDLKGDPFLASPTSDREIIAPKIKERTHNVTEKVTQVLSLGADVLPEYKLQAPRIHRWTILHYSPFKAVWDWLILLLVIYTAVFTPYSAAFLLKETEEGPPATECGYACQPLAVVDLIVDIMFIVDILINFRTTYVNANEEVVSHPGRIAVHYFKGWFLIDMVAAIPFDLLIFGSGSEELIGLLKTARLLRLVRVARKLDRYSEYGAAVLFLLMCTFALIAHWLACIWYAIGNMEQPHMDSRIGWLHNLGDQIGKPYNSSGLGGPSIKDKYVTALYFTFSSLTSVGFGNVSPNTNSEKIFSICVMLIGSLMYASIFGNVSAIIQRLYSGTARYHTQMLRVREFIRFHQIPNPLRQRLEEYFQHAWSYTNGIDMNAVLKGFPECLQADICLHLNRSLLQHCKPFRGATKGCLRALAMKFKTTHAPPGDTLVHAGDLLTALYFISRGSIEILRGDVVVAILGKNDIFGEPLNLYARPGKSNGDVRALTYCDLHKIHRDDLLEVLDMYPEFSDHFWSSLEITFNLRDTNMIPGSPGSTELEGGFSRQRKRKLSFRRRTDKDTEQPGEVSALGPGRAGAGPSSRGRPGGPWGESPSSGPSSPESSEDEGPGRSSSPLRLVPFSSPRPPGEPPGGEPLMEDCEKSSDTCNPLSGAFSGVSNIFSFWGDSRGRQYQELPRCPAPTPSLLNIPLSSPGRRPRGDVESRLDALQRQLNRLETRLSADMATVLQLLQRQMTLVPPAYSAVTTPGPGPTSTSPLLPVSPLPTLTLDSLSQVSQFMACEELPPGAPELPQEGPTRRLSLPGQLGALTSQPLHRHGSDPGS

Row | Compound | hERG current change (%, negative = inhibition) at 1uM [%]
1 | C=CCn1c(SCC(=O)N2CCc3ccccc3C2)nc2sc(CC)cc2c1=O | 10.8
2 | O=C(O)CN1C(=O)/C(=C/c2ccsc2)SC1=S | 12
3 | CC1(C)CC(NC(=O)c2ccc(-c3ccc([N+](=O)[O-])cc3)o2)CC(C)(C)N1 | -3.5
4 | Cl.N=c1n(CCN2CCCCC2)c2ccccc2n1CC(O)c1ccc(Cl)c(Cl)c1 (stereo not shown) | -70.4
5 | Cc1ccc(C)c(CSC2=NCCN2S(=O)(=O)c2ccccc2)c1 | 7.31
6 | CCCCC(=O)Nc1cccc(NC(=O)c2cccnc2Cl)c1 | 6.85
7 | CCC(C)[C@H](NC(=O)C1CC(=O)N(c2ccc3c(c2)OCO3)C1)C(=O)NC1CCCCC1 (stereo partly shown) | 29.5
8 | Cc1nn(C)c(=O)c(N)c1-c1cc(-c2ccc(Cl)c(Cl)c2)n[nH]1 | 12.9
9 | COc1ccc(-c2[nH]ncc2CN2CCC(OCc3cccnc3)CC2)c(F)c1 | -10.6
10 | CCN1CCN(c2ccc(S(=O)(=O)N3CCCCC3)cc2NC(=O)c2ccc([N+](=O)[O-])s2)CC1 | -13.8
11 | COc1ccccc1C(=O)NNC(=O)C12CC3CC(CC(C3)C1)C2 | 12.4
12 | Cc1cc(Cl)c2oc(C(=O)N3CCN(C(=O)c4ccco4)CC3)c(C)c2c1 | 7.14
13 | COCCNC(=O)C1CC(c2ccccc2C(F)(F)F)=NO1 (stereo not shown) | 14.7
14 | Cl.Fc1ccccc1CNCCC(Cc1ccccc1)c1ccc2c(c1)OCO2 (stereo not shown) | 10.8
15 | c1ccc(CN2CCN(Cc3c[nH]c4ccccc34)CC2)cc1 | 15.3
16 | N=c1c(C(=O)NCCc2ccccc2)cc2c(=O)n3ccccc3nc2n1CCCN1CCOCC1 | -77.8
17 | Cc1cc(N2C(=O)C(O)=C(C(=O)c3cccs3)C2c2ccc(F)cc2)no1 (stereo not shown) | 14.8
18 | O=C(OCCNC(=O)c1ccc2ccccc2n1)c1ccc(F)cc1 | 4.77
19 | Cc1sc(NC(=O)c2ccccc2F)c(CN2CCCCC2)c1C | 9.65
20 | Cc1nnc(NC(=O)CN2C(=O)c3ccccc3S2(=O)=O)s1 | 7.28
21 | CN(C)c1ccc(C2CC(=O)C=C(Nc3ccccc3N)C2)cc1 (stereo not shown) | 13.8
22 | O=C(Nc1ccc(F)cc1F)N1CCN(C/C=C/c2ccccc2)CC1 | -15.3

Row | Compound | hERG current change (%, negative = inhibition) at 1uM [%]
23 | COc1ccccc1C(=O)N/C(=C/c1ccccc1)C(=O)NC(CCSC)C(=O)O (stereo not shown) | 12
24 | CSc1ccc(C(=O)C2CCCN(CCCn3cccn3)C2)cc1 (stereo not shown) | -78.3
25 | N#Cc1ccc(CN2CCN(CC(=O)Nc3ccccc3C(=O)NC3CC3)CC2)cc1 | -87.4
26 | CCOc1ccc(CN2CCN(Cc3cnc(N4CCOCC4)s3)CC2CCO)cc1 (stereo not shown) | -19.2
27 | Cc1cc2nn(-c3ccc(Cl)cc3)nc2cc1N | 14
28 | O=C(COC(=O)c1ccccn1)NC(=O)c1ccccc1 | -5.45
29 | O=C1c2ccccc2C(=O)N1CCSc1nnc(-c2ccco2)n1Cc1ccccc1 | -51.1
30 | Brc1ccccc1OCCCN1CCCC1.O=C(O)C(=O)O | 8.64
31 | Cc1nonc1OCCN1CCN(c2ccccc2[N+](=O)[O-])CC1.Cl | -2.31
32 | COc1ccc(S(=O)(=O)N2CCN(C)CC2)c2ccccc12 | 9.59
33 | COc1cc(C2CC(=O)Nc3cc(C)c(C)cc32)cc(OC)c1OC (stereo not shown) | 14.3
34 | COCCN(CC1CCCN(C2Cc3ccccc3C2)C1)C(=O)CCC(N)=O (stereo not shown) | -70.8
35 | CCCC(C)C(=O)OCC(=O)Nc1c(Br)cc(C)cc1Br (stereo not shown) | 9.86
36 | O=C(c1ccco1)N1CCCN(Cc2nc(Cc3ccccc3)no2)CC1 | 1.8
37 | CCOc1ccc(CN(C)C(C)C(=O)NCCc2ccc(F)cc2)cc1 (stereo not shown) | -57.1
38 | O=C(NCCN1CCN(C(=O)c2ccc(F)cc2)CC1)C(=O)NCc1ccccc1 | -75.1
39 | COc1ccc(C(=O)CN2CCN(S(=O)(=O)c3cccc([N+](=O)[O-])c3)CC2)cc1OC | 3.44
40 | Cl.O=C(c1ccc(Cl)cc1)N1CCN(CCc2ccccn2)CC1 | -53.7
41 | COc1ccc(CN2CCC(CO)(Cc3ccccc3C(F)(F)F)CC2)c(F)c1 | -53
42 | Cc1cc(C(=O)NC2CCCc3c2cnn3-c2ccc(C)c(C)c2)no1 (stereo not shown) | 1.86
43 | O=C(CN(C(=O)C1COc2ccccc2O1)c1ccccc1)NCC1CCCO1 (stereo not shown) | -9.34
